# Experimental data published in PubChem BioAssay (NCATS).
# Results filed as inconclusive are left out. Entries that show only a call come without a potency. The source made the active and inactive calls. The call rests on the fitted dose curve; in most records, active means well fitted curve in the direction sought with a large enough effect; inconclusive means small, poorly fitted or top-dose-only effect, or another doubt; inactive means no such curve, though single readings can be large; an effect the other way counts as inactive or inconclusive.
# Tests used:
# [1] = Cell Viability - LYMP2-005 (AID 967); further: series mostly up to about 92 µM
# Summary of the method: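 LYMP2-005 human lymphoblastoid cells (2500/well) were treated with compounds for 24 h at 37 C. Intracellular ATP was then measured by CellTiter-Glo luminescence after 30 min at room temperature. AC50 values came from Hill-equation fits of qHTS concentration-response data.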
# [2] = Cell Viability - LYMP2-009 (AID 968); further: nearly all actives have a fitted effect of over 55% in size; further: potency means the concentration at half of the fitted maximal effect
# [3] = Cell Viability - LYMP2-011 (AID 969); further: nearly all actives have a fitted effect of over 60% in size; further: potency means the concentration at half of the fitted maximal effect
# Summary of the method: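 In this qHTS cytotoxicity format, compounds are tested across concentrations on human lymphoblastoid cells in complete medium for 24 hours at 37 C. Viability is taken as cellular ATP measured by luciferase luminescence.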
# [4] = Cell Viability - LYMP2-013 (AID 970); further: nearly all actives have a fitted effect of over 55% in size; further: potency means the concentration at half of the fitted maximal effect
# Summary of the method: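 Cytotoxicity is scored as a concentration-dependent drop in intracellular ATP in human lymphoblastoid cells after 24 hr compound exposure at 37 C. ATP is quantified by luciferase luminescence, and AC50 values come from Hill-equation modeling.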
# [5] = Cell Viability - LYMP2-015 (AID 971); further: nearly all actives have a fitted effect of over 55% in size; further: potency means the concentration at half of the fitted maximal effect
# Summary of the method: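 Cells are seeded at 2500 per well and incubated 5 hr at 37 C. Compounds are added across a concentration series for 24 hr at 37 C. CellTiter-Glo is added, and luminescence is read after 30 min at room temperature.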
# [6] = Cell Viability - LYMP2-017 (AID 972); further: nearly all actives have a fitted effect of over 55% in size; further: potency means the concentration at half of the fitted maximal effect
# Summary of the method: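 Cytotoxicity is scored as a concentration-dependent drop in cellular ATP in a human lymphoblastoid line after 24 hr treatment at 37 C. Values are AC50s from Hill-equation modelling.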
# [7] = Cell Viability - LYMP2-019 (AID 973); further: nearly all actives have a fitted effect of over 55% in size; further: potency means the concentration at half of the fitted maximal effect
# Summary of the method: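 Cytotoxicity is scored as a concentration-dependent drop in cellular ATP after cells (2500/well) receive compound for 24 hr at 37 C. Tetraoctylammonium bromide serves as positive control.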
# [8] = Cell Viability - LYMP2-021 (AID 974); further: potency means the concentration at half of the fitted maximal effect
# Summary of the method: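 Loss of cellular ATP, measured with a luciferase-based CellTiter-Glo readout, serves as the toxicity signal in human lymphoblastoid cells treated for 24 hours at 37 C. Potency is reported as AC50 from a standard Hill model.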
# [9] = Cell Viability - LYMP2-023 (AID 975)
# Summary of the method: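 Steps: seed 2500 human lymphoblastoid cells per well, incubate 5 hr at 37 C, add compound for 24 hr at 37 C, add CellTiter-Glo, hold 30 min at room temperature, read luminescence. AC50 derived by Hill modelling.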
# [10] = Cell Viability - LYMP2-004 (AID 966); further: nearly all actives have a fitted effect of over 65% in size; further: potency means the concentration at half of the fitted maximal effect
# Summary of the method: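 qHTS cytotoxicity: human lymphoblastoid line, 24 hr compound treatment, 37 C, complete medium. Viability read as cellular ATP via luciferase luminescence; tetraoctylammonium bromide served as positive control.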
Structure (SMILES),outcome [1],Potency [2],Potency [3],Potency [4],Potency [5],Potency [6],Potency [7],Potency [8],Potency [9],Potency [10]
CCC(O)C(C)(C)C (configuration not stated),inactive,inactive,inactive,inactive,inactive,inactive,inactive,inactive,inactive,–
CC1CCC2CC1C2(C)C (configuration not stated),inactive,inactive,inactive,inactive,inactive,inactive,inactive,inactive,inactive,–
CC(C)c1ccccc1,–,–,inactive,inactive,inactive,inactive,inactive,inactive,inactive,inactive
COc1cccc2sc(N)nc12,–,–,–,inactive,inactive,inactive,inactive,inactive,inactive,inactive
OC1CCCC1,–,inactive,inactive,–,inactive,inactive,inactive,inactive,inactive,inactive
O=Nc1ccc(NO)cc1,–,50.1 µM (active),–,50.1 µM (active),–,–,50.1 µM (active),50.1 µM (active),inactive,50.1 µM (active)
COc1ccccc1[N+](=O)[O-],inactive,inactive,inactive,inactive,inactive,inactive,inactive,inactive,inactive,–
CCCCOCCOCCSC#N,inactive,inactive,inactive,inactive,inactive,inactive,inactive,inactive,inactive,–
CCCCCCC=O,–,inactive,–,inactive,inactive,inactive,inactive,inactive,inactive,inactive
[O-]/[N+](=N\O)c1ccccc1,–,inactive,inactive,–,inactive,inactive,inactive,inactive,inactive,inactive
CCCCC(C=O)CC (configuration not stated),–,inactive,–,inactive,inactive,inactive,inactive,inactive,inactive,inactive
c1ccc2[nH]cnc2c1,–,–,inactive,inactive,inactive,inactive,inactive,inactive,inactive,inactive
Cc1cccc(C(=O)O)c1,–,inactive,inactive,–,inactive,inactive,inactive,inactive,–,inactive
CCCCCCCCN,inactive,inactive,inactive,inactive,inactive,inactive,inactive,inactive,inactive,–
CCOC(C)(C)C,inactive,inactive,inactive,inactive,inactive,inactive,inactive,inactive,inactive,–
Cc1ccc(C)o1,–,inactive,inactive,–,inactive,inactive,inactive,inactive,inactive,inactive
C=C(C)OC(C)=O,–,inactive,–,inactive,inactive,–,inactive,inactive,inactive,inactive
CCC(C)O (configuration not stated),inactive,inactive,inactive,inactive,inactive,inactive,inactive,inactive,inactive,–
C=C(C)C(=O)OCC(C)C,inactive,inactive,inactive,inactive,inactive,inactive,inactive,inactive,inactive,–
CCCOCC(C)OCC(C)O (configuration not stated),–,inactive,inactive,–,inactive,inactive,inactive,inactive,inactive,inactive
Nc1cc(Cl)c([N+](=O)[O-])cc1O,–,inactive,inactive,inactive,inactive,–,inactive,inactive,inactive,inactive
N#CCc1ccccc1[N+](=O)[O-],–,inactive,inactive,inactive,inactive,–,inactive,inactive,inactive,inactive
CC(=O)OC(C)C,–,inactive,inactive,–,inactive,inactive,inactive,inactive,inactive,inactive
COc1ccc(N)c(C)c1,–,–,inactive,inactive,inactive,–,inactive,inactive,inactive,inactive
C1CCOC1,inactive,inactive,inactive,inactive,inactive,inactive,inactive,inactive,inactive,–

Structure (SMILES),outcome [1],Potency [2],Potency [3],Potency [4],Potency [5],Potency [6],Potency [7],Potency [8],Potency [9],Potency [10]
CC(C)N(C)C,–,–,inactive,inactive,inactive,inactive,inactive,inactive,inactive,inactive
O=Cc1ccccc1Cl,–,inactive,–,–,inactive,inactive,inactive,inactive,inactive,inactive
COC(=O)CC#N,inactive,inactive,inactive,inactive,inactive,inactive,inactive,inactive,inactive,–
Fc1ccccc1,inactive,inactive,inactive,inactive,inactive,inactive,inactive,inactive,inactive,–
Cc1ccc2oc(=O)ccc2c1,–,inactive,inactive,–,inactive,inactive,inactive,inactive,inactive,inactive
Cc1cccc(C(=O)O)c1[N+](=O)[O-],inactive,inactive,inactive,inactive,inactive,inactive,inactive,inactive,–,–
O=C(O[C@@H](C(=O)O)[C@@H](OC(=O)c1ccccc1)C(=O)O)c1ccccc1,–,inactive,inactive,inactive,inactive,–,inactive,inactive,inactive,inactive
Nc1nc2ccccc2[nH]1,–,inactive,inactive,–,inactive,inactive,inactive,inactive,inactive,inactive
O=Cc1ccc(CO)o1,inactive,inactive,inactive,inactive,inactive,inactive,inactive,inactive,inactive,–
Nc1c(Cl)cc(Cl)cc1Cl,inactive,inactive,inactive,inactive,inactive,inactive,inactive,inactive,inactive,–
NS(=O)(=O)O,–,–,inactive,inactive,inactive,inactive,inactive,inactive,–,–
O=C1OC(=O)c2c(Cl)c(Cl)c(Cl)c(Cl)c21,inactive,inactive,inactive,inactive,inactive,inactive,inactive,inactive,inactive,–
CCCCC(CC)CNCC(CC)CCCC (configuration not stated),–,inactive,inactive,inactive,inactive,inactive,inactive,inactive,inactive,–
O=[N+]([O-])c1cccc(Cl)c1,inactive,inactive,inactive,inactive,inactive,inactive,inactive,–,inactive,–
COc1ccc(N)c(OC)c1,inactive,–,inactive,inactive,inactive,inactive,inactive,inactive,–,–
CCCCCCCCC/C=C/CC1CC(=O)OC1=O (configuration not stated),–,inactive,inactive,inactive,inactive,inactive,inactive,–,inactive,–
O=C(O)c1ccc(Cl)c(Cl)c1,inactive,–,inactive,inactive,inactive,–,inactive,–,inactive,–
O=C(Cl)c1cccc([N+](=O)[O-])c1,inactive,–,–,inactive,inactive,inactive,inactive,inactive,inactive,–
CCC(C)=O,inactive,–,inactive,inactive,inactive,–,inactive,inactive,inactive,–
NC(=O)NC(N)=O,inactive,inactive,inactive,–,inactive,inactive,inactive,inactive,inactive,–
O=C(O)/C=C/C(=O)O,–,inactive,inactive,inactive,inactive,inactive,inactive,–,–,–
Nc1cccc([N+](=O)[O-])c1,inactive,–,inactive,inactive,inactive,inactive,inactive,inactive,–,–
ClC/C=C/CCl,–,inactive,inactive,inactive,inactive,inactive,–,inactive,inactive,–
Cc1ccc(C)cc1,inactive,inactive,–,inactive,inactive,inactive,inactive,inactive,inactive,–
Cc1ccc2ncccc2c1,inactive,inactive,inactive,inactive,inactive,–,inactive,inactive,–,–

Structure (SMILES),outcome [1],Potency [2],Potency [3],Potency [4],Potency [5],Potency [6],Potency [7],Potency [8],Potency [9],Potency [10]
C=CCOC(=O)COCCC(C)C,inactive,–,inactive,inactive,inactive,inactive,inactive,inactive,inactive,–
CC(=O)c1cccc([N+](=O)[O-])c1,inactive,inactive,–,inactive,inactive,–,inactive,inactive,inactive,–
CCCCC/C=C/C=C/C=O,–,–,39.8 µM (active),50.1 µM (active),31.6 µM (active),31.6 µM (active),50.1 µM (active),39.8 µM (active),–,–
CC(C)Nc1ccccc1,inactive,inactive,inactive,inactive,inactive,inactive,inactive,–,inactive,–
OCCO,inactive,–,–,–,inactive,inactive,inactive,inactive,inactive,–
CCC(C)(C)OC,inactive,inactive,–,inactive,inactive,inactive,inactive,inactive,inactive,–
NC(=S)NNC(N)=S,inactive,inactive,inactive,inactive,inactive,inactive,inactive,–,inactive,–
C=CCCC,inactive,inactive,inactive,inactive,inactive,inactive,inactive,–,inactive,–
Cc1cccc(C)c1,inactive,–,–,inactive,inactive,inactive,inactive,inactive,inactive,–
CSc1ccc(C=O)cc1,inactive,inactive,inactive,–,inactive,inactive,inactive,–,inactive,–
CC(=O)C1(C)CC2=C(CCCC2(C)C)CC1C (configuration not stated),–,–,inactive,inactive,inactive,inactive,inactive,inactive,inactive,–
Cc1ccc(Cl)cc1N,–,–,inactive,inactive,inactive,–,inactive,inactive,inactive,–
CC(=O)Nc1ccc(N)cc1,–,inactive,inactive,inactive,inactive,inactive,inactive,inactive,inactive,–
Cc1ccccc1C(N)=O,–,inactive,inactive,inactive,inactive,inactive,inactive,inactive,inactive,–
O=C1OC(=O)c2cc([N+](=O)[O-])ccc21,inactive,inactive,inactive,inactive,inactive,inactive,inactive,–,inactive,–
N#CC1(O)CCCCC1,inactive,inactive,inactive,inactive,inactive,inactive,inactive,inactive,inactive,–
Nc1cccc(N)c1,–,inactive,inactive,inactive,inactive,inactive,inactive,inactive,inactive,–
COC(=O)c1ccccc1,inactive,inactive,inactive,inactive,inactive,–,inactive,–,inactive,–
O=C(O)CCSSCCC(=O)O,inactive,–,inactive,inactive,inactive,inactive,inactive,inactive,inactive,–
Cc1cc(C)cc(N)c1,inactive,inactive,inactive,inactive,inactive,inactive,inactive,inactive,inactive,–
c1ccc2c(c1)Oc1ccccc1S2,inactive,inactive,–,inactive,inactive,inactive,inactive,inactive,inactive,–
O=Cc1c(Cl)cccc1Cl,–,inactive,inactive,inactive,–,–,inactive,inactive,inactive,–
O=[N+]([O-])c1cc(C(F)(F)F)ccc1Cl,inactive,inactive,inactive,inactive,inactive,inactive,inactive,–,inactive,–
CC(CCl)OC(C)CCl (configuration not stated),inactive,inactive,inactive,inactive,inactive,–,inactive,inactive,–,–
CC(=O)c1cc(C)oc1C,inactive,inactive,–,inactive,inactive,inactive,inactive,inactive,inactive,–
